SMILES strings stand for the structures. The panel holds about 83,000 compounds, 20% with a hit somewhere; the sample as a whole holds those more often.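 Values shown are percent growth following 48 h exposure of cells in 96-well plates to a single concentration of compound; below 10 was considered active.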 Unmarked numbers belong to inactive results. The source made the active and inactive calls.

Some test systems named below: NCI-H23 lung; NCI-H322M lung; HOP-62 NSCLC; NCI-H460 lung; HOP-92 NSCLC; NCI-H522 lung; A549/ATCC NSCLC; 786-0 renal; COLO 205 colon; DU-145 prostate.
Common to all, as to assay: NCI-60 one-dose screen, 48 h (100 = growth as untreated, 0 = no growth, -100 = all killed)
Common to all, as to details: 10 µM unless noted

As to `Clc1ccc(Oc2ccc(Nc3ncnc4onc(-c5ccccc5)c34)cc2)c(Cl)c1`, the growth in the experiment on NCI-H23 lung is 89.4%; in the experiment with NCI-H322M lung, 111%; in the experiment on HOP-62 NSCLC, 104%; with NCI-H460 lung it was 101%; with HOP-92 NSCLC it was 102%; in the experiment on NCI-H522 lung, 73.2%. The growth with A549/ATCC NSCLC is 91.2%; in the experiment on 786-0 renal, 96.3%; with COLO 205 colon, 105%; in the experiment with DU-145 prostate, 106%.
For the molecule `Cc1ccc2cccc(Oc3ccc(Nc4ncnc5onc(-c6ccccc6)c45)cc3)c2n1`, the growth is 87.9% with NCI-H23 lung; 88.2% in the experiment with NCI-H322M lung; 90.4% in the experiment on HOP-62 NSCLC; 73.5% with NCI-H460 lung; 26.3% with HOP-92 NSCLC; 72.2% in the experiment on NCI-H522 lung. Besides, the growth is 80.6% in the experiment with A549/ATCC NSCLC, 101% in the experiment on 786-0 renal, 59.1% with COLO 205 colon and 94.4% in the experiment with DU-145 prostate.
Consider `O=S(=O)(c1ccc(NC(=S)NC23CC4CC(CC(C4)C2)C3)cc1)N1CCCCC1`, for which the growth was 95.5% in the experiment on NCI-H23 lung; 102% in the experiment with NCI-H322M lung; 107% with HOP-62 NSCLC; 36.3% in the experiment with NCI-H460 lung; -8.91% (active) in the experiment on HOP-92 NSCLC; 74.3% with NCI-H522 lung. The growth with A549/ATCC NSCLC was 72.5%; with 786-0 renal, 92.3%; with COLO 205 colon, 119%; in the experiment on DU-145 prostate, 41.4%.
For the molecule `COc1ccc(OC)c(/C=C/C(=O)c2c(C)nc3ccccc3c2/C=C/c2ccccc2)c1`, the growth with NCI-H23 lung is 58.8%; in the experiment on NCI-H322M lung, 78.5%; in the experiment on HOP-62 NSCLC, 90.7%; in the experiment on NCI-H460 lung, 28.6%; with HOP-92 NSCLC, 48.5%; with NCI-H522 lung it was 23.7%. For the same molecule, the growth in the experiment on A549/ATCC NSCLC was 55.8%; in the experiment with 786-0 renal, 89.2%; with COLO 205 colon, 86.4%; in the experiment on DU-145 prostate it was 54.2%.
As to `CCOc1c(Br)cc(C2C(C(=O)OC)=CN(C)C=C2C(=O)OC)cc1OC`, the growth is 98% with NCI-H23 lung; 76.3% with NCI-H322M lung; 84.6% in the experiment with HOP-62 NSCLC; 48.3% in the experiment on NCI-H460 lung; 39.2% with HOP-92 NSCLC; 75.9% in the experiment on NCI-H522 lung. In addition, the growth was 85.9% in the experiment with A549/ATCC NSCLC, 58.3% in the experiment on 786-0 renal, -88.1% (active) in the experiment with COLO 205 colon and 91.4% in the experiment on DU-145 prostate.
Consider `CN1C(=O)N(C)C2(c3ccccc3)OC(=S)NC12c1ccccc1` (stereo not given), for which the growth was 99.3% in the experiment with NCI-H23 lung; 92% in the experiment on NCI-H322M lung; 90.1% in the experiment with HOP-62 NSCLC; 112% with NCI-H460 lung; 101% in the experiment on HOP-92 NSCLC; 90.4% in the experiment with NCI-H522 lung. For the same molecule, the growth is 87.5% in the experiment on A549/ATCC NSCLC, 96.2% in the experiment with 786-0 renal, 107% in the experiment with COLO 205 colon and 94.4% with DU-145 prostate.
Turning to `S=C1NC2(c3ccccc3)CCC(=S)N2c2ccccc21` (stereo not given), the growth with NCI-H23 lung is 103%; in the experiment on NCI-H322M lung, 95.8%; in the experiment on HOP-62 NSCLC, 98.2%; with NCI-H460 lung, 108%; with HOP-92 NSCLC it was 99.1%; in the experiment on NCI-H522 lung, 90.7%. Also, the growth in the experiment on A549/ATCC NSCLC is 101%; in the experiment with 786-0 renal, 104%; in the experiment with COLO 205 colon, 117%; in the experiment with DU-145 prostate, 115%.
As for `COc1ccc(Cn2c(Br)c3c(c2-c2cc(OC)c(OC)c(OC)c2)CCc2sc(NC(=O)c4ccc(OC)cc4)nc2-3)cc1`, the growth is 91.9% in the experiment on NCI-H23 lung; 69.3% in the experiment with NCI-H322M lung; 106% in the experiment with HOP-62 NSCLC; 98% with NCI-H460 lung; 89.1% with HOP-92 NSCLC; 85.4% in the experiment on NCI-H522 lung. In addition, the growth in the experiment on A549/ATCC NSCLC is 94.2%; in the experiment with 786-0 renal, 89.8%; in the experiment on COLO 205 colon it was 107%; in the experiment on DU-145 prostate, 102%.
In the case of `CSc1nc2c(c(=O)[nH]1)N=C1c3ccccc3C(=O)C1C(c1ccc(F)cc1)N2` (stereo not given), the growth in the experiment with NCI-H23 lung was 83.7%; in the experiment with NCI-H322M lung it was 92.3%; with HOP-62 NSCLC, 63.6%; in the experiment on NCI-H460 lung it was 51.7%; in the experiment on HOP-92 NSCLC, 58.3%; in the experiment with NCI-H522 lung it was 75.9%. For the same molecule, the growth was 56.3% in the experiment on A549/ATCC NSCLC, 71.5% in the experiment with 786-0 renal, 53.4% with COLO 205 colon and 103% in the experiment on DU-145 prostate.
In the case of `COc1ccccc1C(=O)O/N=C(\N)Cc1cccc2ccccc12`, the growth with NCI-H23 lung was 80.9%; with NCI-H322M lung it was 97.6%; in the experiment with HOP-62 NSCLC it was 94.6%; in the experiment with NCI-H460 lung it was 70.7%; in the experiment with HOP-92 NSCLC, 91%; with NCI-H522 lung, 85%. For the same molecule, the growth in the experiment with A549/ATCC NSCLC is 70.1%; in the experiment with 786-0 renal, 106%; with COLO 205 colon it was 67.8%; in the experiment with DU-145 prostate, 99.1%.
As for `O=C1/C(=C/c2ccc(O)cc2)COc2ccc(O)cc21`, the growth is 92.2% in the experiment with NCI-H23 lung; 98.2% in the experiment with NCI-H322M lung; 114% in the experiment on HOP-62 NSCLC; 105% in the experiment on NCI-H460 lung; 124% in the experiment with HOP-92 NSCLC; 87.7% in the experiment on NCI-H522 lung. The growth in the experiment with A549/ATCC NSCLC was 107%; in the experiment with 786-0 renal it was 109%; in the experiment on COLO 205 colon, 114%; in the experiment with DU-145 prostate, 104%.
Turning to `O=C(c1nc2ccccc2[nH]1)C1[C@@H](c2cccc(O)c2)C2CC3CCCCC3N2[C@@]12C(=O)Nc1cc(Cl)ccc12` (stereo not given in full), the growth is 48.6% in the experiment with NCI-H23 lung; 61.6% with NCI-H322M lung; 60.3% with HOP-62 NSCLC; 13.1% with NCI-H460 lung; 55% in the experiment on HOP-92 NSCLC; 51.9% with NCI-H522 lung. Moreover, the growth in the experiment on A549/ATCC NSCLC is 27.2%; in the experiment on 786-0 renal, 35.2%; with COLO 205 colon, 63.5%; with DU-145 prostate, 43.7%.
Take `O=c1oc2ccc(F)cc2c(=O)n1-c1ccc(Br)cc1F`: the growth with NCI-H23 lung is 1.49% (active); in the experiment with NCI-H322M lung it was 6.65% (active); with HOP-62 NSCLC, -0.164% (active); in the experiment on NCI-H460 lung, 4.13% (active); with HOP-92 NSCLC, -15.2% (active); in the experiment on NCI-H522 lung, -17.9% (active). Also, the growth in the experiment with A549/ATCC NSCLC is 4.2% (active); in the experiment on 786-0 renal, 2.85% (active); with COLO 205 colon it was 27.7%; with DU-145 prostate, 14.5%.
For `COc1ccc(C2Nc3nc(OC)n(C)c(=O)c3N=C3c4ccccc4C(=O)C32)cc1` (stereo not given), the growth in the experiment on NCI-H23 lung is 100%; with NCI-H322M lung it was 106%; with HOP-62 NSCLC, 91.1%; with NCI-H460 lung it was 97%; with HOP-92 NSCLC it was 81.9%; with NCI-H522 lung, 94.8%. The growth in the experiment with A549/ATCC NSCLC was 106%; in the experiment with 786-0 renal it was 98.1%; in the experiment with COLO 205 colon, 104%; in the experiment with DU-145 prostate, 89.2%.

The values are drawn from PubChem BioAssay (NCI).
